# Experimental data reported in PubChem BioAssay.
# Values without a mark were called inactive. A call without a number means that no potency is given here. For some assays here: Potency and affinity values are given separately. Activity calls are given as the source filed them. Unless noted, no rule for the calls is given here.
# Columns and labels:
# [1] = antimalarial activity against Dd2 strain (AID 2302;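 active = growth inhibition above 50% at the single 2 µM test dose, taken to imply half-maximal potency below 2 µM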); settings: P. falciparum Dd2 in RBCs, LDH growth readout, 72 h; at 2 µM; stronger effect = higher value
# [2] = HepG2 cytotoxicity, primary screen, cytotoxicity control for P. falciparum antimalarial project, cell-based, ATP luminescence (AID 2303;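 active = inhibition above 50%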); settings: HepG2 viability, 24-48 h, at 10 µM, stronger effect = higher value
# [3] = target: L-lactate dehydrogenase (Plasmodium falciparum (isolate CDC / Honduras)) (UniProt Q27743); assay: PfLDH activity inhibition – cell lysate, 3D7 strain, counter-screen for P. falciparum growth inhibition project (AID 2304); settings: P. falciparum 3D7 crude extract, LDH APAD/NBT absorbance; at 2 µM; stronger effect = higher value
# [4] = inhibition of 3D7 malaria parasite growth – strain 3D7 (AID 2306); settings: P. falciparum 3D7 erythrocytic growth, LDH absorbance, 72 h; at 2 µM; stronger effect = higher value
# [5] = target: Calcium-dependent protein kinase 1 (Plasmodium falciparum (isolate 3D7)) (UniProt P62344); assay: PfCDPK1 kinase inhibitors, biochemical, TCAMS library (AID 1159585; cut-off not given, nearly all actives have IC50 up to about 0.98 µM;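 also: inhibitors leave more ATP so luminescence rises with inhibition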); settings: recombinant PfCDPK1, Kinase-Glo ATP depletion luminescence
# [6] = target: Plasmodium falciparum protein kinase 6 (PK6, PF3D7_1337100) (UniProt Q8IDW1); assay: PfPK6 kinase inhibitors, biochemical, TCAMS library (AID 1159586); settings: recombinant PfPK6, Kinase-Glo ATP depletion luminescence
# [7] = target: Protein kinase 7 (PK7), Plasmodium falciparum 3D7 (PF3D7_0213400) (UniProt Q7YTF7); assay: inhibition of Plasmodium PK7 catalytic activity – biochemical, TCAMS antimalarial set, Kinase-Glo luminescence (AID 1159587); settings: recombinant PfPK7, Kinase-Glo ATP depletion luminescence
# [8] = target: Calcium-dependent protein kinase 4 (Plasmodium falciparum (isolate 3D7)) (UniProt Q8IBS5); assay: PfCDPK4 kinase inhibitors, biochemical, TCAMS library (AID 1159588; cut-off not given, nearly all actives have IC50 up to about 0.91 µM); settings: recombinant PfCDPK4, Kinase-Glo ATP depletion luminescence
# Calcium-dependent protein kinase 4 (Plasmodium falciparum (isolate 3D7)), sequence (Q8IBS5 whole entry, looked up): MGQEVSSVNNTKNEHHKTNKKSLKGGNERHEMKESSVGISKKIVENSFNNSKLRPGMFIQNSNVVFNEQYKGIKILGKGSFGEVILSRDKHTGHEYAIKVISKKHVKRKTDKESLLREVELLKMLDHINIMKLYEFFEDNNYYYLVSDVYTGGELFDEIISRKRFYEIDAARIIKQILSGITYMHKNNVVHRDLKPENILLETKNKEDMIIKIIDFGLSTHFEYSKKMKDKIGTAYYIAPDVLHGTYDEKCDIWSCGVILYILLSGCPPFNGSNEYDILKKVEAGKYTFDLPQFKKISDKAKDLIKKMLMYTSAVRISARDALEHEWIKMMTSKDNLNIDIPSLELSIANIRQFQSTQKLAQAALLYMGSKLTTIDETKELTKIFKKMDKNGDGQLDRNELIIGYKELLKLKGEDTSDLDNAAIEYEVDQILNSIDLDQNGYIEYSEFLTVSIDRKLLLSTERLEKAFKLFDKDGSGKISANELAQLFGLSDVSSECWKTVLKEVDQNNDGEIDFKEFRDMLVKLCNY
# Protein kinase 7 (PK7), Plasmodium falciparum 3D7 (PF3D7_0213400), sequence (Q7YTF7 1-343): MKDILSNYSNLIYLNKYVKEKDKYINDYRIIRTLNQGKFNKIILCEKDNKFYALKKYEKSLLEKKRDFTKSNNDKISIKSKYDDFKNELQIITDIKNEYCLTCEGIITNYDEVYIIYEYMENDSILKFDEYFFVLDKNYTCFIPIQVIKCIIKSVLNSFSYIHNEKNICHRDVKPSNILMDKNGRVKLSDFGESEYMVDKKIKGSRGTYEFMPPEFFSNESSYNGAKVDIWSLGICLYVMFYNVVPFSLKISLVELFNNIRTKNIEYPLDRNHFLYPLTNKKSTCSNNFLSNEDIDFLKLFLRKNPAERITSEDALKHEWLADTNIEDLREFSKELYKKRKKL
# L-lactate dehydrogenase (Plasmodium falciparum (isolate CDC / Honduras)), sequence (Q27743 whole entry, looked up): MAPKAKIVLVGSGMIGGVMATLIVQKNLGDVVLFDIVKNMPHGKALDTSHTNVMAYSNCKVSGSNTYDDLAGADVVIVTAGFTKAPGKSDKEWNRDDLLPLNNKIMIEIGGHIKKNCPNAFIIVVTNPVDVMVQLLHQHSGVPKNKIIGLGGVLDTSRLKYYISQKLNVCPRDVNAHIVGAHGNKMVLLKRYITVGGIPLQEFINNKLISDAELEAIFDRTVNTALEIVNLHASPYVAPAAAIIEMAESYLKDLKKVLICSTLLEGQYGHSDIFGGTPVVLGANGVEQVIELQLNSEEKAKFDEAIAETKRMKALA
# Calcium-dependent protein kinase 1 (Plasmodium falciparum (isolate 3D7)), sequence (P62344 whole entry, looked up): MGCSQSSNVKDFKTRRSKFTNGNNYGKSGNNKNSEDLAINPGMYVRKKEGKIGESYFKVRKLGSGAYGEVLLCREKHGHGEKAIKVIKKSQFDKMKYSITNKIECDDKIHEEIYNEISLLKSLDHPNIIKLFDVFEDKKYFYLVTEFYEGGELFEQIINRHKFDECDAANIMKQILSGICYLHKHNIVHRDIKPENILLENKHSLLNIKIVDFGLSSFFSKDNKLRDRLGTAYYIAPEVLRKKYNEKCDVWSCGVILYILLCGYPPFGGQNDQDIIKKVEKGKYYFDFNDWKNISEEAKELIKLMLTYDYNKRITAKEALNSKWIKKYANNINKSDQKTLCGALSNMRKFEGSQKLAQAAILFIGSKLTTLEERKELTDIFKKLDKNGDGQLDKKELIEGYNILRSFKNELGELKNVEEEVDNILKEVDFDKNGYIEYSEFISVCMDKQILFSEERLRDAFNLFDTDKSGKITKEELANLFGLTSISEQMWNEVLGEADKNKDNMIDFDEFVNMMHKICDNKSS
# Plasmodium falciparum protein kinase 6 (PK6, PF3D7_1337100), sequence (Q8IDW1 1-305): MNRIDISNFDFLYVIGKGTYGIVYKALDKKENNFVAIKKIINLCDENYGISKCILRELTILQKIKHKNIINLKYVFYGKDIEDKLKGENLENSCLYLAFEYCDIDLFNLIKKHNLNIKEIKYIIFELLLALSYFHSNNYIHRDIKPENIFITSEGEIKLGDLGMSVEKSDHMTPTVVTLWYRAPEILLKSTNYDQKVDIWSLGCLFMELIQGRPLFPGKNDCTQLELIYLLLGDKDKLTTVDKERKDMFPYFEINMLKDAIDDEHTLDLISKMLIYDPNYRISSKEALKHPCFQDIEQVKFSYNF
SMILES,growth inhibition [1],inhibition [2],inhibition [3] [%],growth inhibition [4],outcome [5],outcome [6],outcome [7],outcome [8]
Cc1cc(NCc2ccc(F)cc2)nc2cc(O)ccc12,85% (active),14%,-7,98% (active),inactive,inactive,inactive,inactive
CCc1c[nH]c2c(N3CCCC3=O)cc(C(=O)N[C@@H](Cc3ccccc3)[C@H](O)CNC3CCCCC3)cc12,98% (active),12%,-1,100% (active),inactive,inactive,inactive,inactive
Cc1[nH]c2ccc(-c3ccc(OC(F)(F)F)cc3)cc2c(=O)c1C#N,97% (active),-5%,-9,98% (active),inactive,inactive,inactive,inactive
CC(=O)Nc1ccc(CN2CCC(NC(=O)c3ccc(-c4ccc(N(C)C)cc4)s3)CC2)cc1,57% (active),20%,-1,100% (active),inactive,inactive,inactive,inactive
CS(=O)(=O)c1ccc(-c2cncc(Cl)n2)cc1,95% (active),8%,7,100% (active),inactive,inactive,inactive,inactive
O=C(/C=C/C=C/c1ccc(Cl)c(Cl)c1)NCCCCCN1CCCC2CCCCC21 (stereo not given),48%,41%,-5,91% (active),inactive,inactive,inactive,inactive
Cc1[nH]c(C)c(-c2ccc(-c3ccc(OC(F)(F)F)cc3)cc2)c(=O)c1Br,97% (active),33%,-3,96% (active),inactive,inactive,inactive,inactive
CCCCCCCCCCN1C(=O)C2C(CCCCNC(C)=O)NC3(C(=O)N(Cc4ccc(C(C)(C)C)cc4)c4ccccc43)C2C1=O (stereo not given),65% (active),3%,-3,86% (active),inactive,inactive,inactive,inactive
CC(CCCCC(=O)Nc1ccc(CC(C)NCCc2cccc(Cl)c2)cc1)NCCc1cccc(Cl)c1 (stereo not given),-1%,28%,-1,91% (active),inactive,inactive,inactive,inactive
N#Cc1cc([N+](=O)[O-])ccc1-n1nc(-c2cccc(Cl)c2)n(Cc2ccco2)c1=S,100% (active),12%,-1,101% (active),inactive,inactive,inactive,inactive
O=C(Nc1ccc(Oc2cccnc2)cc1)C1CCN(Cc2cc(Cl)ccc2O)CC1,1%,37%,-2,83% (active),inactive,inactive,inactive,inactive
Cc1cc(NN=Cc2cccc(F)c2)c2cc(F)ccc2n1,99% (active),7%,-1,101% (active),inactive,inactive,inactive,inactive
CCC(CC)CN1C(=O)C(c2ccccc2)(c2ccccc2)N=C1N,81% (active),14%,-3,97% (active),inactive,inactive,inactive,inactive
COc1ccc(Br)cc1/C=C/C(=O)Nc1ccc2c(c1)CCCN(C)C2,10%,8%,1,84% (active),inactive,inactive,inactive,inactive
COc1ccc(-c2cccc(NC(=O)c3ccc(Cl)cc3)c2)cc1CN1CCCC1,52% (active),55% (active),-7,97% (active),inactive,inactive,inactive,inactive
Oc1ccc(Cl)cc1CN1CCC2(CCCN(CC3CCC3)C2)C1 (stereo not given),94% (active),5%,-2,100% (active),inactive,inactive,inactive,inactive
Cc1ccc(O)cc1Nc1ccnc2ccc(-c3cccc(CNCCN(C)C)c3)cc12,46%,-7%,-3,100% (active),inactive,inactive,inactive,inactive
CC(CN1CCN(C)CC1)C(=O)Nc1ccc(-c2cccc(-c3nc4ccccc4[nH]3)c2)cc1 (stereo not given),81% (active),4%,3,94% (active),inactive,inactive,inactive,inactive
COc1ccc(-n2nc(C)c3c2NC(=O)CC3c2ccccc2OCc2ccccc2F)cc1 (stereo not given),70% (active),38%,4,93% (active),inactive,inactive,inactive,inactive
CN1CC[C@@H](Oc2cc(NC(=O)Nc3ccc(Cl)c(C(F)(F)F)c3)ccc2Cl)C1,68% (active),17%,0,100% (active),inactive,inactive,inactive,inactive

SMILES,growth inhibition [1],inhibition [2],inhibition [3] [%],growth inhibition [4],outcome [5],outcome [6],outcome [7],outcome [8]
O=C(Nc1cccc(CN2CCCN(Cc3ccsc3)CC2)c1)c1cc2ccccc2s1,29%,25%,5,96% (active),inactive,inactive,inactive,inactive
Cc1cc(NCC(c2ccccc2)c2ccccc2)nc(NCC2CCCCC2)n1,93% (active),12%,3,100% (active),inactive,inactive,inactive,inactive
CCCCc1ccc(NC(=O)Nc2cccc(CCNCc3ccccc3)c2)cc1,13%,3%,2,94% (active),inactive,inactive,inactive,inactive
CNC(=O)Cc1ccc(C(=O)Nc2cccc(-c3ccc(-c4nc5c(C)cccc5[nH]4)s3)c2)cc1,25%,66% (active),0,91% (active),inactive,inactive,inactive,inactive
Cc1cccc(Nc2nccc(Nc3cccc(C(=O)NCCN4CCOCC4)c3)n2)c1,11%,10%,-2,91% (active),inactive,inactive,inactive,inactive
COc1ccc2nc3cc(Cl)ccc3c(N)c2c1,100% (active),100% (active),-5,102% (active),inactive,inactive,inactive,inactive
Cc1cc(=O)c(C2CCC(c3ccc(Cl)cc3)CC2)c(C)[nH]1 (stereo not given),70% (active),-13%,0,88% (active),inactive,inactive,inactive,inactive
CS(=O)(=O)Nc1ccc(OCCCCCCOc2ccc(NS(C)(=O)=O)cc2)cc1,82% (active),3%,4,93% (active),inactive,inactive,inactive,inactive
O=C(CCNc1ccnc(NCCc2ccc(F)cc2)n1)Nc1ccccc1,10%,9%,-4,95% (active),inactive,inactive,inactive,inactive
COc1ccc(CCCCN2C(=O)C(c3ccccc3)(c3ccccc3)N=C2N)cc1,95% (active),40%,-2,97% (active),inactive,inactive,inactive,inactive
CC(C)(C)c1ccc2nc(-c3ccc(/C=C/C(=O)NC4CCN(Cc5ccccc5)CC4)cc3)[nH]c2c1,96% (active),45%,-2,101% (active),inactive,inactive,inactive,inactive
COc1ccc(C2CCN(CCCCNC(=O)c3ccc(NC(=O)c4ccc(Cl)cc4)cc3)CC2)c(OC)c1,95% (active),32%,0,101% (active),inactive,inactive,inactive,inactive
Cc1nc2nc(N)nc(N)c2c(C)c1Cc1cccc(F)c1,1%,65% (active),-5,96% (active),inactive,inactive,inactive,inactive
Cc1cc(C)cc(OCC(O)CN(Cc2cc(Cl)cc(Cl)c2)C(=O)Nc2ccc([N+](=O)[O-])cc2)c1 (stereo not given),38%,-3%,4,95% (active),inactive,inactive,inactive,inactive
CC(C)CCCC(C)(C)NC[C@@H](O)[C@H](Cc1ccccc1)NC(=O)c1cccc(CCC2CC2)c1,52% (active),100% (active),0,98% (active),inactive,inactive,inactive,inactive
O=C(CNCC1CCCCC1)Nc1cc(C(F)(F)F)ccc1Cl,67% (active),1%,2,86% (active),inactive,inactive,inactive,inactive
CCN(CCCNc1nc(=S)[nH]c2cc(OC)c(OC)cc12)c1ccccc1,23%,14%,-2,100% (active),inactive,inactive,inactive,inactive
CCc1cc(OC)c(C(=O)NC2CCN(C[C@H](O)c3ccnc4ccc(OC)cc34)CC2)cc1Br,56% (active),6%,2,98% (active),inactive,inactive,inactive,inactive
COc1ccc(-c2ccc(NC(=O)c3ccc(C#N)cc3)cc2)cc1CN(C)CCO,44%,41%,9,99% (active),inactive,inactive,inactive,inactive
Oc1ccc2[nH]cc(C3CCN(CCCNCc4ccc(-c5ccccc5)cc4)CC3)c2c1,-1%,22%,-4,101% (active),inactive,inactive,inactive,inactive
